Assay results: PubChem BioAssay
Values without a mark were called inactive. The list shows a part of the results. Active and inactive are the calls of the source.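 How the source made its calls, unless noted: active means inhibition above the hit cutoff set in the earlier primary screen (cut at about 27% in these data); inactive means the rest.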

molecular target: Bcl-2-like protein 1 (Homo sapiens) (UniProt Q07817); assay: Bcl-xL BH3-peptide displacement, hit confirmation – biochemical, fluorescence polarization, counter-screen for MCL1 inhibitor project (AID 2166;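 active means inhibition above a cutoff equal to the mean inhibition of all tested compounds plus 3 SD, cut at about 30% in these data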); conditions: GST-Bcl-xL / FITC-Bim BH3 peptide FP binding; at 10.9 µM; hits give high values
Sequence (Q07817 whole entry, looked up): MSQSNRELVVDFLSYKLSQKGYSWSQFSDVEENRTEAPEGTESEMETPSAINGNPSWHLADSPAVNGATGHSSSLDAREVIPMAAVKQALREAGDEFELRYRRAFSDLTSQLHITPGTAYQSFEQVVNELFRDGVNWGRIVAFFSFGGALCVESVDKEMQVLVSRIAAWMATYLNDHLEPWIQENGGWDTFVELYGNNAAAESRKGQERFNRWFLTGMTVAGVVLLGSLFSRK

SMILES | inhibition
COc1cccc(N2C(=O)NC(=O)/C(=C\c3cn(C)c4ccccc34)C2=O)c1 | 189% (active)
O=C1NC(=O)N(c2ccccc2)C(=O)/C1=C/c1ccc([N+](=O)[O-])s1 | 36.9% (active)
COc1ccc(N2C(=O)/C(=C/c3ccco3)C(=O)NC2=S)cc1 | 50.7% (active)

molecular target: Protein phosphatase methylesterase 1 (Homo sapiens) (UniProt Q9Y570); assay: human PME-1 methylesterase inhibition confirmation – biochemical, fluorescence polarization, FP-Rh probe, triplicate (AID 2171); conditions: recombinant PME-1, FP-Rh probe fluorescence polarization; at 5.9 µM; hits give high values;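 further: 0% = enzyme with DMSO and 100% = wells lacking PME-1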
Sequence (Q9Y570 whole entry, looked up): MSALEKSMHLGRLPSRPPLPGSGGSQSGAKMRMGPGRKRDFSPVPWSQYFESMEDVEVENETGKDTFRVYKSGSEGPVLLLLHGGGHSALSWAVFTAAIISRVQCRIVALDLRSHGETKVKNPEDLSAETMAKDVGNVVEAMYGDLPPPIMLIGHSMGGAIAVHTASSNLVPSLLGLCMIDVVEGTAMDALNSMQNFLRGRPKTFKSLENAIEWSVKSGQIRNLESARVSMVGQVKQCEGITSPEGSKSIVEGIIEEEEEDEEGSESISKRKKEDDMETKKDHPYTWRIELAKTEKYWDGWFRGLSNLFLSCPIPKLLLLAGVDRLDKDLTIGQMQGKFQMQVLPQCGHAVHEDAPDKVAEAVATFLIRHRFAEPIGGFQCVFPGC

SMILES | inhibition
CCCCn1c(C)c(C(=O)OCC)c2c(CN3CCCC3)c(O)ccc21 | 10.3%
NP(=O)(Oc1ccc(Cl)cc1)Oc1ccc(Cl)cc1 | 63.4% (active)
O=P(CCl)(Nc1ccccc1)C(Cl)(Cl)Cl (stereo unspecified) | 45.2% (active)
CC(=O)c1ccc2c(c1)C1C(Cl)C(Sc3ccccc3[N+](=O)[O-])CC1C(C(=O)O)N2 (stereo unspecified) | 25.9%
CC(=O)c1ccc2c(c1)C1C(Cl)C(Sc3ccccc3[N+](=O)[O-])CC1C(c1ccccc1)N2 (stereo unspecified) | 23.8%
CN(C)C1(c2nnnn2CCOC(=O)Nc2ccc(Cl)cc2)CCCCC1 | 25%
NC(Cc1cc(O)c(O)cc1O)C(=O)O (stereo unspecified) | 69.4% (active)
CCN(CC)S(=O)(=O)c1cc(NC(=O)C(C)N2CC=C(c3ccccc3)CC2)ccc1C (stereo unspecified) | 43.7% (active)
O=P(Oc1ccccc1)(Oc1ccccc1)C(O)c1ccc(Cl)cc1 (stereo unspecified) | 59.3% (active)
O=c1[nH]c(=S)[nH]c(O)c1N=Nc1cc(S(=O)(=O)Nc2ccc(Cl)cc2)ccc1Cl | 40.5% (active)
CC(=O)c1ccc2c(c1)C1C(Cl)C(Sc3ccccc3[N+](=O)[O-])CC1C(c1ccccc1[N+](=O)[O-])N2 (stereo unspecified) | 20.4%
O=P(Oc1ccccc1)(Oc1ccccc1)C(O)c1ccccc1 (stereo unspecified) | 78.1% (active)
Cc1ccc(C(O)P(=O)(Oc2ccccc2)Oc2ccccc2)cc1 (stereo unspecified) | 59.9% (active)
O=[N+]([O-])c1ccc(NCc2ccccc2)c2nonc12 | 50.5% (active)
C[n+]1c(-c2ccccc2)c2cc(N)ccc2c2ccc(N)cc21 | 83.5% (active)
CC(C)C(=O)c1cn(Cc2ccccc2C#N)c2ccccc12 | 62.8% (active)
CC(C)CCOP(N)(=O)Oc1ccccc1Cl (stereo unspecified) | 42.3% (active)
COC(=O)c1nc(-c2ccc3c(n2)C(=O)C(N)=C(OC)C3=O)c(N)c(-c2ccc(OC)c(OC)c2O)c1C | 67.4% (active)
CC1Oc2cc3c(-c4c(O)cc(O)c5c(O)c6c(cc45)OC(C)C(C)C6=O)c(O)cc(O)c3c(O)c2C(=O)C1C (stereo unspecified) | 53.6% (active)
NP(=O)(OCCCc1ccccc1)Oc1ccccc1Cl (stereo unspecified) | 86.4% (active)
COc1cccc(OC)c1C1=NCC(=O)Nc2c1oc1ccc(Br)cc21 | 52.8% (active)
COc1ccc(C(O)P(=O)(Oc2ccccc2)Oc2ccccc2)cc1 (stereo unspecified) | 42.8% (active)
CCC(=O)c1cn(Cc2ccccc2C#N)c2ccccc12 | 19.9%

test system: HIV-1 integrase (multimerization); assay: stimulation of HIV-1 integrase oligomerization – biochemical, TR-FRET, counter-screen for LEDGF/p75 integration inhibitor project (AID 1053131; in the data active means activation above about 8.9%); conditions: TR-FRET HIV-1 integrase multimerization, at 7.7 µM, hits give high values

SMILES | activation [%]
O=C1NC(=O)N(Cc2ccco2)C(=O)/C1=C\c1ccc(-c2ccc(F)cc2)o1 | 1.86
Cc1c(C(=O)O)cccc1-n1c(C)cc(/C=C2\C(=O)NC(=O)N(c3ccc4c(c3)OCO4)C2=O)c1C | 0.15
CCOc1cccc(=NC2CCCCC2)c2c(C)[nH]c(C)c12 | 0.2
CCOC(=O)c1c(N)n(Cc2ccccc2)c2nc3ccccc3nc12 | -0.51
Cc1cc(/C=C2/C(=O)NC(=O)N(Cc3ccco3)C2=O)c(C)n1-c1ccc(C(=O)O)cc1 | 5.24

test system: not listed separately; assay: compounds disturbing TR-FRET signal readout – biochemical, HIV-1 IN multimerization, artefact control for LEDGF/p75-dependent integration inhibitor project, confirmation (AID 1053135;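 active means inhibition above the mean over all tested compounds plus 3 SD, which no compound reached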;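 further: 0% = integrase with antibodies and DMSO and 100% = antibodies without integrase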); conditions: TR-FRET optical interference counterscreen, at 7.7 µM, hits give high values

SMILES | inhibition [%]
O=C1NC(=O)N(Cc2ccco2)C(=O)/C1=C\c1ccc(-c2ccc(F)cc2)o1 | -6.88
Cc1c(C(=O)O)cccc1-n1c(C)cc(/C=C2\C(=O)NC(=O)N(c3ccc4c(c3)OCO4)C2=O)c1C | -0.77
CCOc1cccc(=NC2CCCCC2)c2c(C)[nH]c(C)c12 | -0.97
CCOC(=O)c1c(N)n(Cc2ccccc2)c2nc3ccccc3nc12 | 2.59
Cc1cc(/C=C2/C(=O)NC(=O)N(Cc3ccco3)C2=O)c(C)n1-c1ccc(C(=O)O)cc1 | -26.4

test system: HIV-1 integrase / human LEDGF/p75 complex; assay: blockers of LEDGF/p75-dependent integrase activity – biochemical, TR-FRET, confirmation (AID 1053136; in the data active means inhibition above about 14%); conditions: TR-FRET LEDGF/p75-dependent HIV-1 integration, at 3.7 µM, hits give high values

SMILES | inhibition
O=C1NC(=O)N(Cc2ccco2)C(=O)/C1=C\c1ccc(-c2ccc(F)cc2)o1 | 11.9%
Cc1c(C(=O)O)cccc1-n1c(C)cc(/C=C2\C(=O)NC(=O)N(c3ccc4c(c3)OCO4)C2=O)c1C | 22.9% (active)
CCOc1cccc(=NC2CCCCC2)c2c(C)[nH]c(C)c12 | -1.3%
CCOC(=O)c1c(N)n(Cc2ccccc2)c2nc3ccccc3nc12 | -1.64%
Cc1cc(/C=C2/C(=O)NC(=O)N(Cc3ccco3)C2=O)c(C)n1-c1ccc(C(=O)O)cc1 | 36.5% (active)
